# Several values for one entry are separate records, joined by “and”; a condition that tells them apart may be missing. Identical values can stand only once. Like-named read-outs stand apart in the source and are kept apart here.
# Experiments:
# Details in all cases: concentration: 1 μM, replicates: in singlicate, n = 1
# PKMYT1 = tested on: PKMYT1
# PKN1 = tested on: PKN1
# PKN2 = tested on: PKN2
# PLK1 = tested on: PLK1
# PLK2 = tested on: PLK2
# PLK3 = tested on: PLK3
# PLK4 = tested on: PLK4
# PRKCD = tested on: PRKCD
# PRKCE = tested on: PRKCE
# PRKCH = tested on: PRKCH
# PRKCI = tested on: PRKCI
# PRKCQ = tested on: PRKCQ
# PRKD1 = tested on: PRKD1
# PRKD2 = tested on: PRKD2
# PRKD3 = tested on: PRKD3
# PRKG1 = tested on: PRKG1
# PRKG2 = tested on: PRKG2
# PRKR = tested on: T1, PRKR
# T1 construct: gene EIF2AK2
# PRKX = tested on: PRKX
# PRP4 = tested on: PRP4
# 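Further: KINOMEscan kinase panel screen.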
structure (smiles),measurement,setting,value
N#Cc1c(N2CCOCC2)sc(-c2ccn[nH]2)c1-c1ccc(Cl)cc1,%Inh,PKMYT1,10%
same,%Inh,PKN1,17%
same,%Inh,PKN2,0%
same,%Inh,PLK1,24%
same,%Inh,PLK2,20%
same,%Inh,PLK3,15%
same,%Inh,PLK4,19%
same,%Inh,PRKCD,0%
same,%Inh,PRKCE,0%
same,%Inh,PRKCH,2%
same,%Inh,PRKCI,1%
same,%Inh,PRKCQ,11%
same,%Inh,PRKD1,0%
same,%Inh,PRKD2,0%
same,%Inh,PRKD3,16%
same,%Inh,PRKG1,0%
same,%Inh,PRKG2,8%
same,%Inh,PRKR,0%
same,%Inh,PRKX,12%
same,%Inh,PRP4,56%
O=C(NCCNc1ccnc(Nc2ccc(F)cc2)n1)Nc1ccccc1F [GSK1379880],%Inh,PKMYT1,9%
same,%Inh,PKN1,0%
same,%Inh,PKN2,0%
same,%Inh,PLK1,100%
same,%Inh,PLK2,0%
same,%Inh,PLK3,0%
same,%Inh,PLK4,0%
same,%Inh,PRKCD,0%
same,%Inh,PRKCE,0%
same,%Inh,PRKCH,0%
same,%Inh,PRKCI,25%
same,%Inh,PRKCQ,0%
same,%Inh,PRKD1,0%
same,%Inh,PRKD2,0%
same,%Inh,PRKD3,0%
same,%Inh,PRKG1,0%
same,%Inh,PRKG2,0%
same,%Inh,PRKR,0%
same,%Inh,PRKX,9%
same,%Inh,PRP4,21%
CC(C)(CN)c1nc(-c2ccc(Cl)c(O)c2)c(-c2ccncc2)[nH]1.O=C(O)C(F)(F)F [SB-477794],%Inh,PKMYT1; 1 µM,28% and 26%
same,%Inh,PKN1; 1 µM,23% and 0%
same,%Inh,PKN2; 1 µM,0% and 21%
same,%Inh,PLK1; 1 µM,4% and 1%
same,%Inh,PLK2; 1 µM,0% and 15%
same,%Inh,PLK3,0%
same,%Inh,PLK4; 1 µM,5% and 0%
same,%Inh,PRKCD; 1 µM,78% and 87%
same,%Inh,PRKCE; 1 µM,96% and 96.3%
same,%Inh,PRKCH; 1 µM,92.9% and 94.1%
same,%Inh,PRKCI; 1 µM,97.5% and 97.8%
same,%Inh,PRKCQ; 1 µM,75% and 76%
same,%Inh,PRKD1; 1 µM,92.4% and 93.9%
same,%Inh,PRKD2; 1 µM,89% and 91.8%
same,%Inh,PRKD3,100%
same,%Inh,PRKG1; 1 µM,0% and 20%
same,%Inh,PRKG2; 1 µM,0% and 10%
same,%Inh,PRKR; 1 µM,0% and 12%
same,%Inh,PRKX; 1 µM,21% and 22%
same,%Inh,PRP4; 1 µM,69% and 33%
Cc1cccc(-c2nc(-c3ccc(S(C)(=O)=O)cc3)sc2-c2ccncc2)c1,%Inh,PKMYT1,20%
same,%Inh,PKN1,17%
same,%Inh,PKN2,0%
same,%Inh,PLK1,0%
same,%Inh,PLK2,8%
same,%Inh,PLK3,6%
same,%Inh,PLK4,10%
same,%Inh,PRKCD,24%
same,%Inh,PRKCE,7%
same,%Inh,PRKCH,10%
same,%Inh,PRKCI,0%
same,%Inh,PRKCQ,9%
same,%Inh,PRKD1,0%
same,%Inh,PRKD2,0%
same,%Inh,PRKD3,0%
same,%Inh,PRKG1,0%
same,%Inh,PRKG2,0%
same,%Inh,PRKR,2%
same,%Inh,PRKX,1%
same,%Inh,PRP4,6%
Cc1nnc(-c2ccc(C)c(-c3ccc(C(=O)Nc4ccc(NS(C)(=O)=O)cc4)cc3)c2)o1 [GW702865],%Inh,PKMYT1,0%
same,%Inh,PKN1,28%
same,%Inh,PKN2,15%
same,%Inh,PLK1,0%
same,%Inh,PLK2,0%
same,%Inh,PLK3,7%
same,%Inh,PLK4,6%
same,%Inh,PRKCD,0%
same,%Inh,PRKCE,0%
same,%Inh,PRKCH,0%
same,%Inh,PRKCI,13%
same,%Inh,PRKCQ,0%
same,%Inh,PRKD1,0%
same,%Inh,PRKD2,0%
same,%Inh,PRKD3,17%
same,%Inh,PRKG1,7%
same,%Inh,PRKG2,10%
same,%Inh,PRKR,8%
same,%Inh,PRKX,0%
same,%Inh,PRP4,56%
CC(C)(C)n1cnc2c(N)ncnc21 [SKF-97359],%Inh,PKMYT1,0%
same,%Inh,PKN1,0%
same,%Inh,PKN2,0%
same,%Inh,PLK1,0%
same,%Inh,PLK2,0%
same,%Inh,PLK3,0%
same,%Inh,PLK4,0%
same,%Inh,PRKCD,1%
same,%Inh,PRKCE,0%
same,%Inh,PRKCH,0%
same,%Inh,PRKCI,0%
same,%Inh,PRKCQ,0%
same,%Inh,PRKD1,0%
same,%Inh,PRKD2,13%
same,%Inh,PRKD3,0%
same,%Inh,PRKG1,12%
same,%Inh,PRKG2,0%
same,%Inh,PRKR,0%
same,%Inh,PRKX,0%
same,%Inh,PRP4,17%
NS(=O)(=O)c1cccc(-c2ccc3nccc(-c4cccc(S(N)(=O)=O)c4)c3c2)c1 [GW867253],%Inh,PKMYT1,3%
same,%Inh,PKN1,0%
same,%Inh,PKN2,11%
same,%Inh,PLK1,24%
same,%Inh,PLK2,19%
same,%Inh,PLK3,30%
same,%Inh,PLK4,14%
same,%Inh,PRKCD,23%
same,%Inh,PRKCE,18%
same,%Inh,PRKCH,0%
same,%Inh,PRKCI,0%
same,%Inh,PRKCQ,0%
same,%Inh,PRKD1,0%
same,%Inh,PRKD2,0%
same,%Inh,PRKD3,0%
same,%Inh,PRKG1,28%
same,%Inh,PRKG2,0%
same,%Inh,PRKR,4%
same,%Inh,PRKX,0%
same,%Inh,PRP4,0%
CCCCCc1nc2c(N)ncnc2n1CCCCC [SKF-97255],%Inh,PKMYT1,0%
same,%Inh,PKN1,0%
same,%Inh,PKN2,0%
same,%Inh,PLK1,19%
same,%Inh,PLK2,18%
same,%Inh,PLK3,27%
same,%Inh,PLK4,25%
same,%Inh,PRKCD,18%
same,%Inh,PRKCE,0%
same,%Inh,PRKCH,7%
same,%Inh,PRKCI,8%
same,%Inh,PRKCQ,0%
same,%Inh,PRKD1,0%
same,%Inh,PRKD2,0%
same,%Inh,PRKD3,0%
same,%Inh,PRKG1,0%
same,%Inh,PRKG2,0%
same,%Inh,PRKR,0%
same,%Inh,PRKX,0%
same,%Inh,PRP4,3%
Cl.Cl.Cl.Fc1ccc(-c2ncn(C3CCNCC3)c2-c2ccnc(Nc3ccccc3)n2)cc1 [SB-238039],%Inh,PKMYT1; 1 µM,0% and 1%
same,%Inh,PKN1; 1 µM,0% and 9%
same,%Inh,PKN2; 1 µM,0% and 24%
same,%Inh,PLK1; 1 µM,4% and 0%
same,%Inh,PLK2; 1 µM,6% and 0%
same,%Inh,PLK3; 1 µM,15% and 0%
same,%Inh,PLK4; 1 µM,7% and 26%
same,%Inh,PRKCD; 1 µM,66% and 28%
same,%Inh,PRKCE; 1 µM,69% and 29%
same,%Inh,PRKCH; 1 µM,58% and 19%
same,%Inh,PRKCI; 1 µM,53% and 34%
same,%Inh,PRKCQ; 1 µM,20% and 50%
same,%Inh,PRKD1; 1 µM,96.5% and 91.3%
same,%Inh,PRKD2; 1 µM,95.3% and 91.8%
same,%Inh,PRKD3; 1 µM,88% and 90.8%
same,%Inh,PRKG1; 1 µM,3% and 0%
same,%Inh,PRKG2; 1 µM,0% and 28%
same,%Inh,PRKR; 1 µM,0% and 3%
same,%Inh,PRKX,0%
same,%Inh,PRP4; 1 µM,32% and 0%
[2H]C([2H])(c1cccc(C(F)(F)F)c1C)n1ccn2c(=O)nc(N3CCOCC3)cc12 [GSK2336394],%Inh,PKMYT1,0%
same,%Inh,PKN1,39%
same,%Inh,PKN2,0%
same,%Inh,PLK1,0%
same,%Inh,PLK2,0%
same,%Inh,PLK3,0%
same,%Inh,PLK4,0%
same,%Inh,PRKCD,6%
same,%Inh,PRKCE,2%
same,%Inh,PRKCH,0%
same,%Inh,PRKCI,22%
same,%Inh,PRKCQ,9%
same,%Inh,PRKD1,17%
same,%Inh,PRKD2,4%
same,%Inh,PRKD3,27%
same,%Inh,PRKG1,0%
same,%Inh,PRKG2,0%
same,%Inh,PRKR,0%
same,%Inh,PRKX,14%
same,%Inh,PRP4,18%

# — article PMC5540273 (PLoS ONE, 2017)
